Assay results reported in the supplement of paper PMC13380429.
A number with no mark means an inactive call.

Test system: Vero E6 infected with SARS-CoV-2
Assay: inhibition of SARS-CoV-2 cytopathic effect; higher = more antiviral protection, active = above 15
Settings: 48 h

Structure (SMILES)	inhibition of SARS-CoV-2 cytopathic effect (1 nM) [%]	inhibition of SARS-CoV-2 cytopathic effect (8.33 nM) [%]	inhibition of SARS-CoV-2 cytopathic effect (100 nM) [%]	inhibition of SARS-CoV-2 cytopathic effect (833.33 nM) [%]	inhibition of SARS-CoV-2 cytopathic effect (10000 nM)
NC(=O)OCC(O)COc1ccc(Cl)cc1 (stereo not given) [chlorphensin-carbamate]	2.19	-1.72	1.24	2.98	4.44%
CC(=O)O[C@H]1CC[C@@]2(C)C(=CC[C@@H]3[C@@H]2CC[C@]2(C)C(=O)CC[C@@H]32)C1 [prasterone-acetate]	-0.78	2.86	3.18	4.82	-2.88%
O=C(Nc1cccnc1)N1CCC(Cc2cccc(Oc3ccc(C(F)(F)F)cn3)c2)CC1	0.55	-2.38	-1.02	3.15	-28.6%
[O-][n+]1cccc(CO)c1 [mepiroxol]	0.82	-0.73	2.65	-0.59	2.31%
COc1cc(N)c(Cl)cc1C(=O)N[C@@H]1CCN(CCCOc2ccc(F)cc2)C[C@@H]1OC (racemic) [cisapride]	-0.68	-0.92	1.02	2.56	-4.6%
CO/N=C(\C(=O)N[C@@H]1C(=O)N2C(C(=O)[O-])=C(C[N+]3(C)CCCC3)CS[C@H]12)c1csc(N)n1 [cefepime]	0.86	1.89	2.66	3.19	1.42%
Cc1cc(-c2nc(C(=O)Nc3cn(C4CCOCC4)nc3C(N)=O)co2)ccn1	-2.34	-3.32	-0.57	-4.01	-5.6%
CC(C)(C)c1[nH]cnc1/C=c1\[nH]c(=O)/c(=C/c2ccccc2)[nH]c1=O [plinabulin]	0.88	3.39	-1.75	0.24	2.48%
NCC(=O)CCC(=O)O [5-aminolevulinic-acid]	1.18	1.35	-3.53	-0.73	0.28%
O=C(O)CCCNC(=O)c1cccnc1 [pikamilone]	0.18	-2.74	-0.01	0.63	-1.86%
Cc1ncc([N+](=O)[O-])n1CC(O)CCl (stereo not given) [ornidazole]	-2.81	0.99	1.14	-1.29	1.51%
NC(CO)C(=O)NNCc1ccc(O)c(O)c1O (stereo not given) [benserazide]	-1.48	3.19	2.6	-3.13	-4.67%
Cc1cc(=O)n(-c2ccccc2)[nH]1 [N-demethylantipyrine]	6.19	-3.23	-4.99	-2.77	-2.87%
COc1cccc2c1C(=O)c1c(O)c3c(c(O)c1C2=O)C[C@@](O)(C(C)=O)C[C@@H]3O[C@H]1C[C@H](N)[C@H](O)[C@H](C)O1 [daunorubicin]	0.05	0.64	1.14	4.26	-16.6%
CCCCn1c(-c2ccccc2)nc(-c2ccccc2)c1CN(Cc1ccc2c(c1)OCO2)Cc1ccc2c(c1)OCO2	0	1.63	-0.2	0.71	5.96%
OCCN1CCN(CC/C=C2/c3ccccc3Sc3ccc(Cl)cc32)CC1 [zuclopenthixol]	-1.15	-3.42	-1.94	-3.61	8.42%
CO[C@H]1/C=C/O[C@@]2(C)Oc3c(C)c(O)c4c(O)c(c(/C=N/N5CCN(C6CCCC6)CC5)c(O)c4c3C2=O)NC(=O)/C(C)=C\C=C\[C@H](C)[C@H](O)[C@@H](C)[C@@H](O)[C@@H](C)[C@H](OC(C)=O)[C@@H]1C [rifapentine]	-8.98	-0.78	-1.42	1.06	1.47%
CC(C)NC(=O)COc1cccc(-c2nc(Nc3ccc4[nH]ncc4c3)c3ccccc3n2)c1	-1.49	-1.42	0.74	1.37	1.49%
CC(C)Nc1nc2cc(Cl)c(Cl)cc2n1[C@H]1O[C@@H](CO)[C@H](O)[C@@H]1O [maribavir]	2	-0.5	0.22	-0.76	-2.15%
CN(C)c1ccc(/C=C2\CCCN=C2c2cccnc2)cc1 [DMAB-anabaseine]	-2.66	-1.76	0.68	4.31	-5.07%

Structure (SMILES)	inhibition of SARS-CoV-2 cytopathic effect (1 nM) [%]	inhibition of SARS-CoV-2 cytopathic effect (8.33 nM) [%]	inhibition of SARS-CoV-2 cytopathic effect (100 nM) [%]	inhibition of SARS-CoV-2 cytopathic effect (833.33 nM) [%]	inhibition of SARS-CoV-2 cytopathic effect (10000 nM)
Oc1ccc2ccccc2c1 [beta-naphthol]	-0.51	-1.33	2.24	5.34	2.59%
CN(C)CCOc1ccc(/C(=C(/CCCl)c2ccccc2)c2ccccc2)cc1 [toremifene]	1.37	1.85	1.34	2.22	23.7% (active)
Cc1cc(-c2cc(O)ccc2Cl)cc2nnc(Nc3ccc(OCCN4CCCC4)cc3)nc12	-1.19	1.04	4.54	-1.25	-21.4%
CCOP(=S)(OCC)Oc1nc(Cl)c(Cl)cc1Cl [chlorpyrifos]	0.53	2.45	-0.67	0.54	-4.79%
COc1ccccc1OCC(O)COC(N)=O (stereo not given) [methocarbamol]	-1.87	-0.67	-0.79	2.32	1.06%
CCOc1cc(C(=O)N2CCC(N3CCN(C)CC3)CC2)ccc1Nc1ncc2c(n1)N(C1CCCC1)c1ccccc1C(=O)N2C	0.46	1.68	-0.44	-1.7	-0.04%
NCC(=O)N1C[C@H](NC(=O)c2ccccc2)C[C@H]1C(=O)O [danegaptide]	-2	-0.68	1.14	-0.88	3.55%
CCC(CO)(C(=O)OC1CC2CCC(C1)[N+]2(C)C)c1ccccc1 (stereo not given) [troventol]	1.78	6.67	0.13	-1.03	2.53%
C[C@@H]1CN(CCCn2c3ccccc3c3ccccc32)C[C@H](C)N1 [rimcazole]	-0.92	-0.33	0.18	-2.52	31.1% (active)
[NH-]c1c[n+](N2CCOCC2)no1 [linsidomine]	0.45	3.55	0.57	-0.32	1.99%
CC(=O)N1CCC(NC(=O)c2ccc(F)cc2)CC1	-1.4	-1.44	0.95	0.58	0.98%
CC[N+](C)(CC)CCC[n+]1c(-c2ccccc2)c2cc(N)ccc2c2ccc(N)cc21 [propidium-iodide]	-1.36	-0.29	3.2	2.34	2.62%
Cc1ccc(OC[C@@H](O)[C@H](C)NC(C)C)c2c1CCC2 (racemic)	-1.05	-1.6	-1.43	-0.36	-1.51%
CCC(CC)CC1(C(=O)Nc2ccccc2SC(=O)C(C)C)CCCCC1 [dalcetrapib]	-1.76	-0.46	-1.34	-4.44	-2.5%
O=C(Nc1cc(C(F)(F)F)ccc1O)Nc1cc(C(F)(F)F)ccc1O	-2.23	2.44	6.17	-1.82	-0.23%
CC(=O)N[C@H]1[C@@H](O)[C@H](O)[C@@H](CO)O[C@@H]1O [N-acetylmannosamine]	0.48	-0.18	-0.61	-1.2	1.32%
Cn1c([N+](=O)[O-])cnc1COC(N)=O [ronidazole]	2.87	0.97	1.04	2.17	2.12%
O=[N+]([O-])c1c(Nc2cc(F)cc(Cl)c2)ccc2nonc12	1.7	2.32	1.45	-0.1	2.66%
COC(=O)[C@H](Cc1ccccc1)NC(=O)[C@@H](N)CC(=O)O [aspartame]	-0.23	-0.6	0.53	-1.78	0.85%
